# Inconclusive results are not listed. Where a call stands in place of a potency, no number is given. The source holds several records for some structures; these can differ, active in one and inactive in another. Activity calls are given as the source filed them. Calls follow the shape of the dose curve; as a rule, active = well fitted curve in the direction sought with a large enough effect in the repeat runs; inconclusive = weak or mixed curves; inactive = no such curve, though single readings can be large; an effect the other way counts as inactive or inconclusive.
# Experiments:
# [1] = A CellTox Green Cytotoxicity Assay to monitor cytotoxicity in HEK293 cells - 40 hour (AID 1224871); also: nearly all actives have a fitted effect of over 45% in size; also: potency is read from the fitted curve at half-maximal effect
# In short: (§1)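 Tox21 screen in HEK293: membrane-impermeant cyanine dye fluoresces on binding dead-cell DNA; compound pinned 5 h post-seeding, plates held at 37 C, signal read repeatedly through 40 h.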
# [2] = qHTS RealTime-Glo MT Cell Viability Assay in HepG2 cells - 8 hour (AID 1224873); also: nearly all actives have a fitted effect of over 55% in size; also: potency is read from the fitted curve at half-maximal effect
# In short: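 Real-time viability: cells seeded at 600 per well together with NanoLuc and cell-permeant prosubstrate, compounds added after 5 h incubation. Luminescence tracked at 0, 8, 16, 24, 32 and 40 h of exposure.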
# [3] = A CellTox Green Cytotoxicity Assay to monitor cytotoxicity in HEK293 cells - 24 hour (AID 1224875); also: nearly all actives have a fitted effect of over 45% in size; also: potency is read from the fitted curve at half-maximal effect
# In short: as §1
# [4] = qHTS RealTime-Glo MT Cell Viability Assay in HepG2 cells - 32 hour (AID 1224877); also: nearly all actives have a fitted effect of over 55% in size; also: potency is read from the fitted curve at half-maximal effect
# In short: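 Tox21 10K library screened in qHTS format on HepG2 cells carrying RealTime-Glo reagents. Compounds were added after a 5 h preincubation, and the luminescent signal from continuous culture was measured repeatedly during 40 h treatment.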
# [5] = A CellTox Green Cytotoxicity Assay to monitor cytotoxicity in HepG2 cells - 24 hour (AID 1224878); also: nearly all actives have a fitted effect of over 45% in size; also: potency is read from the fitted curve at half-maximal effect
# In short: (§2)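 Measurements at 0, 8, 16, 24, 32 and 40 h of treatment captured CellTox Green fluorescence in HepG2 cells that had been co-plated with reagent and preincubated 5 h at 37 C/5% CO2.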
# [6] = qHTS RealTime-Glo MT Cell Viability Assay in HEK293 cells - 0 hour (AID 1224880); also: top concentration of the series differs between compounds; nearly all actives have a fitted effect of over 45% in size
# In short: (§3)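 HEK293 + NanoLuc + prosubstrate, 600 cells/well; 5 h, 37 C/5% CO2; compound 23 nL in DMSO by pintool; 37 C; luminescence read at 0, 8, 16, 24, 32 and 40 h time points.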
# [7] = A CellTox Green Cytotoxicity Assay to monitor cytotoxicity in HepG2 cells - 16 hour (AID 1224876); also: nearly all actives have a fitted effect of over 45% in size; also: potency is read from the fitted curve at half-maximal effect
# In short: as §2
# [8] = A CellTox Green Cytotoxicity Assay to monitor cytotoxicity in HepG2 cells - 40 hour (AID 1224879); also: nearly all actives have a fitted effect of over 40% in size; also: potency is read from the fitted curve at half-maximal effect
# In short: as §2
# [9] = qHTS RealTime-Glo MT Cell Viability Assay in HEK293 cells - 16 hour (AID 1224872); also: nearly all actives have a fitted effect of over 50% in size; also: potency is read from the fitted curve at half-maximal effect
# In short: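 Luminescence generated by NanoLuc from substrate produced by living HEK293 cells served as the viability signal. Each value reflects the reading at its stated time point during continuous 40 h compound exposure at 37 C.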
# [10] = qHTS RealTime-Glo MT Cell Viability Assay in HEK293 cells - 40 hour (AID 1224874); details: RealTime-Glo luminescence; max response: stronger effect = lower value; also: nearly all actives have a fitted effect of over 50% in size; also: potency is read from the fitted curve at half-maximal effect
# In short: as §3
SMILES,Potency [1],Potency [2],Potency [3],Potency [4],Potency [5],Potency [6],Potency [7],Potency [8],Potency [9],max response [10],Potency [10]
CC(C)CCCCCCCOP(=O)(Oc1ccccc1)Oc1ccccc1,inactive,inactive,inactive,inactive,inactive,inactive,–,–,–,–,–
C[C@@H]1O[C@@H](O[C@H]2C[C@@H](O)[C@]3(CO)[C@H]4[C@H](O)C[C@]5(C)[C@@H](C6=CC(=O)OC6)CC[C@]5(O)[C@@H]4CC[C@]3(O)C2)[C@H](O)[C@H](O)[C@H]1O,inactive,–,inactive,–,inactive,–,inactive,inactive,–,–,–
Cl/C=C\CCl,–,inactive,inactive,inactive,inactive,inactive,inactive,inactive,inactive,11.8% (inactive),–
CC(=[OH+])/C=C(/C)[O-].CC(=[OH+])/C=C(\C)[O-].CC(=[OH+])/C=C(\C)[O-].[Fe],–,inactive,inactive,inactive,inactive,–,inactive,inactive,inactive,5.66% (inactive),–
O=C1NCN(c2ccccc2)C12CCN(CC1COc3ccccc3O1)CC2 (stereo not given),inactive,–,inactive,inactive,inactive,inactive,inactive,inactive,–,–,–
C[C@@H](Oc1ccc(Cl)cc1Cl)C(=O)O,inactive,inactive,inactive,inactive,inactive,inactive,–,–,–,–,–
Cc1c(Cl)c(=O)oc2cc(OP(=O)(OCCCl)OCCCl)ccc12,inactive,–,–,inactive,inactive,inactive,inactive,inactive,–,–,–
CC(=O)[O-].[Tl+],inactive,inactive,inactive,inactive,inactive,inactive,–,–,–,–,–
Oc1cc(Cl)c(Cl)c(Cl)c1,13.1 µM (active),inactive,inactive,inactive,inactive,inactive,–,–,–,–,–
CC(C)CC(C)(c1ccc(O)cc1)c1ccc(O)cc1,55.1 µM (active),–,–,inactive,43.8 µM (active),inactive,43.8 µM (active),43.8 µM (active),–,–,27.6 µM (active)
C1CCC2CCCCC2C1 (stereo not given),–,inactive,inactive,inactive,inactive,–,inactive,inactive,inactive,15.5% (inactive),–
COP(N)(=S)OC,–,inactive,inactive,inactive,inactive,inactive,inactive,inactive,inactive,0.707% (inactive),–
Nc1ccccc1C(=O)Oc1ccc2ccccc2c1,inactive,–,inactive,inactive,–,inactive,inactive,–,–,–,–
CC(C)Oc1cccc(NC(=O)c2ccccc2C(F)(F)F)c1,61.6 µM (active),–,19.5 µM (active),inactive,43.6 µM (active),inactive,43.6 µM (active),43.6 µM (active),–,–,–
FC(F)(F)c1cccc(C2=CCN(CCc3ccc4ccccc4c3)CC2)c1,–,inactive,inactive,inactive,inactive,inactive,inactive,–,inactive,2.33% (inactive),–
Clc1ccc(CCC(Cn2ccnc2)Sc2c(Cl)cccc2Cl)cc1 (stereo not given),inactive,–,inactive,–,–,inactive,–,10.7 µM (active),–,–,8.49 µM (active)
COc1cccc2c1C(=O)c1c(O)c3c(c(O)c1C2=O)C[C@@](O)(C(=O)CO)CC3OC1CC(N2CCOC(OC)C2)C(O)C(C)O1 (stereo not given in full),inactive,–,–,0.0425 µM (active),–,inactive,23.9 µM (active),0.0425 µM (active),–,–,0.0213 µM (active)
C=CC(=O)OCCCCOC(=O)C=C,43.6 µM (active),–,–,49 µM (active),inactive,inactive,inactive,49 µM (active),–,–,34.7 µM (active)
CCCCOCN(C(=O)CCl)c1c(CC)cccc1CC,–,inactive,inactive,–,inactive,inactive,inactive,–,inactive,-10.8% (inactive),–
CC1CCC(C(C)C)C(OC(=O)c2ccccc2N)C1 (stereo not given),–,inactive,–,inactive,–,–,inactive,–,34.2 µM (active),–,34.2 µM (active)
CCOP(=S)(OCC)OC(Cl)C(Cl)(Cl)Cl (stereo not given),–,inactive,–,inactive,inactive,inactive,inactive,inactive,inactive,-10.7% (inactive),–
O=[N+]([O-])c1c2ccccc2cc2ccccc12,–,inactive,5.43 µM (active),inactive,–,inactive,1.08 µM (active),60.9 µM (active),inactive,–,–
CC(=O)c1ccc(-c2ccccc2)cc1,–,inactive,inactive,inactive,inactive,inactive,–,inactive,inactive,-11.1% (inactive),–
CC(=O)OC1(c2ccccc2)CCN(CCc2ccccc2)CC1,–,inactive,inactive,inactive,inactive,inactive,inactive,–,25.1 µM (active),–,28.2 µM (active)
Oc1ccc(C2(c3ccc(O)cc3)c3ccccc3-c3ccccc32)cc1,–,49 µM (active),inactive,–,61.6 µM (active),–,–,–,49 µM (active),–,–
Oc1ccc2ccc3cccc4ccc1c2c34,–,43.6 µM (active),–,–,–,–,–,–,–,–,13.8 µM (active)
ClC1=C(Cl)[C@]2(Cl)[C@@H]3[C@@H](Cl)[C@H](Cl)C[C@@H]3[C@@]1(Cl)C2(Cl)Cl,–,inactive,–,inactive,inactive,–,inactive,inactive,inactive,7.93% (inactive),–

SMILES,Potency [1],Potency [2],Potency [3],Potency [4],Potency [5],Potency [6],Potency [7],Potency [8],Potency [9],max response [10],Potency [10]
C[C@]12Cc3nonc3C[C@@H]1CC[C@@H]1[C@@H]2CC[C@@]2(C)[C@H]1CC[C@]2(C)O,–,inactive,inactive,inactive,inactive,inactive,inactive,inactive,–,–,19 µM (active)
[Hg+2].[I-].[I-],–,12.3 µM (active),24.5 µM (active),11 µM (active),11 µM (active),–,12.3 µM (active),6.16 µM (active),3.47 µM (active),–,–
ClC1=C(Cl)[C@]2(Cl)[C@H]3[C@H]([C@H]4C=C[C@H]3C4)[C@@]1(Cl)C2(Cl)Cl,–,inactive,–,inactive,inactive,–,inactive,inactive,inactive,-13.1% (inactive),–
CCCN(CC)CC1COC2(CCC(C(C)(C)C)CC2)O1 (stereo not given),–,inactive,inactive,inactive,inactive,inactive,–,inactive,inactive,-8.74% (inactive),–
CCc1cc(C)cc(CC)c1-c1c(OC(=O)C(C)(C)C)n2n(c1=O)CCOCC2,–,inactive,inactive,inactive,inactive,inactive,–,inactive,inactive,–,–
CCCCCCCCCCCCCCCCCCn1cc[n+](C)c1,–,inactive,21.7 µM (active),24.4 µM (active),24.4 µM (active),–,38.7 µM (active),19.4 µM (active),–,–,7.72 µM (active)
CCOC(=O)C1(c2ccccc2)CCN(CCC(C#N)(c2ccccc2)c2ccccc2)CC1,–,–,inactive,inactive,inactive,inactive,inactive,–,inactive,–,–
O=C(O)COc1nc(Cl)c(Cl)cc1Cl,–,inactive,–,inactive,–,inactive,12.6 µM (active),inactive,inactive,–,–
O=[N+]([O-])c1ccc2ccc3cccc4ccc1c2c34,–,inactive,–,inactive,inactive,inactive,inactive,–,inactive,-23.8% (inactive),–
O=[N+]([O-])c1cc([N+](=O)[O-])c2ccccc2c1,–,–,–,–,–,–,inactive,inactive,inactive,4.65% (inactive),–
O=[N+]([O-])c1cc(Cl)ccc1Cl,–,inactive,inactive,inactive,inactive,inactive,inactive,inactive,inactive,–,–
Cc1cc(C)c(C2=C(OC(=O)CC(C)(C)C)C3(CCCC3)OC2=O)c(C)c1,–,inactive,–,inactive,inactive,inactive,inactive,inactive,inactive,-6.03% (inactive),–
C=CCC1=C(C)C(OC(=O)C2C(C=C(C)C)C2(C)C)CC1=O (stereo not given),–,–,51.9 µM (active),inactive,–,inactive,–,–,20.7 µM (active),–,–
c1ccc2c(c1)[nH]c1cnccc12,–,inactive,inactive,inactive,inactive,–,inactive,inactive,inactive,–,–
CC(C)(C)C(O)/C(=C\c1ccc(Cl)cc1Cl)n1cncn1 (stereo not given),–,–,–,–,–,inactive,–,–,29.7 µM (active),–,26.5 µM (active)
O=C(NC(=O)c1c(F)cccc1F)Nc1cc(Cl)c(OC(F)(F)C(F)F)c(Cl)c1,–,inactive,inactive,inactive,inactive,inactive,inactive,inactive,inactive,–,–
C[C@]12CC[C@@H]3c4ccc(OC(=O)N(CCCl)CCCl)cc4CC[C@H]3[C@@H]1CC[C@@H]2O,–,inactive,inactive,inactive,inactive,inactive,–,inactive,inactive,-6.19% (inactive),–
Cn1[nH]nnc1=S,–,inactive,inactive,inactive,inactive,inactive,inactive,inactive,inactive,–,–
CCOP(=S)(OCC)SCCS(=O)(=O)CC,–,inactive,inactive,inactive,inactive,inactive,inactive,inactive,inactive,–,–
OC(Cc1ccccc1Cl)(Cn1cncn1)C1(Cl)CC1 (stereo not given),–,inactive,inactive,inactive,inactive,inactive,inactive,inactive,–,–,49 µM (active)
Clc1ccc(-c2ccccc2)cc1,–,inactive,–,inactive,inactive,–,inactive,inactive,inactive,-16.9% (inactive),–
CCOP(=S)(OCC)SCS(=O)(=O)C(C)(C)C,–,inactive,inactive,inactive,inactive,inactive,inactive,inactive,–,-15.1% (inactive),–
CC(c1ccc(O)cc1)c1ccc(O)cc1,–,inactive,inactive,inactive,inactive,–,–,inactive,45.9 µM (active) and inactive,–,–
C[C@]12CC[C@H]3[C@@H](CCC4=CC(=O)CC[C@@]43C)[C@@H]1CC[C@@H]2O,–,inactive,inactive,inactive,inactive,–,inactive,–,–,–,48.6 µM (active)
Clc1ccc(Oc2ccccc2)cc1,–,inactive,–,inactive,inactive,inactive,inactive,inactive,inactive,-29.2% (inactive),–
CC(=O)O[C@H]1CC[C@@]2(C)C(=CC[C@@H]3[C@@H]2CC[C@]2(C)C(=O)CC[C@@H]32)C1,–,inactive,–,inactive,inactive,–,inactive,–,49 µM (active),–,54.9 µM (active)

# From PubChem BioAssay (Tox21)
